These results are taken from PubChem BioAssay (EPA / NIEHS).

Values joined by “and” are separate entries in the source; they are usually repeats but may differ in a detail not shown here. Equal entries are not always repeated. Results filed as inconclusive are left out. Where a structure was tested more than once in an assay, its records may differ in their call. Active and inactive are the calls of the source. How the source made its calls, unless noted: active means hit-call score of the fitted dose curve at least 0.9, where 1 is the maximum; inactive means score below 0.9.

Experiment [1] is described as follows: BSK_SAg_PBMCCytotoxicity: PBMC Cytotoxicity Assessment in the BioMAP Diversity Plus: SAg Assay (AID 2283093).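 Further: PBMC viability measured as Alamar Blue reduction fluorescence at 546/580 nm; fitted both ways against DMSO so a hit may be loss or gain of signal.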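 On AC50: PBMC superantigen activated with SEB plus TSST-1 one hour after compound addition.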 The conditions noted are these: primary human HUVEC with PBMC. In outline: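 Alamar Blue reduction (6 h, ex/em 546/580 nm) read after 90 h culture of PBMC pre-dosed 1 h then stimulated with SEB plus TSST-1, 20 ng/mL each. Gain or loss of signal fitted relative to DMSO.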

Read-out in experiment [2]: Interleukin-8 (IL8), CXCL8 (gene 3576)
Description: BSK_SAg_IL8: BioMAP Diversity Plus: SAg Assay for Interleukin-8 (IL8) Biomarker Activity (AID 2283094). The conditions noted are these: primary human HUVEC with PBMC; actives raise or lower the signal. The procedure, abridged:
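Chemicals were dosed onto a human endothelial–PBMC co-culture, and IL-8 was quantified by ELISA after 24 h. Both increases and decreases were fitted relative to DMSO.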

A short description of experiment [3]: BSK_SAg_Proliferation: Cell Proliferation Assessment in the BioMAP Diversity Plus: SAg Assay (AID 2283095).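 Further: relative cell number as total protein by SRB absorbance in sub-confluent culture.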 The following applies: primary human HUVEC with PBMC. The procedure, abridged:
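Absorbance of sulforhodamine B at 560 nm reports total protein in a human vascular endothelial/PBMC co-culture after 96 h chemical exposure. Gain or loss of signal is fitted in both directions against DMSO.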

Experiment [4] can be described thus: BSK_SAg_SRB: Viability Assessment in the BioMAP Diversity Plus: SAg Assay (AID 2283096).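 Further: cells read one day after compound addition; hits may be either gain or loss of signal compared with DMSO.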 The following applies: primary human HUVEC with PBMC. In outline: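 SRB absorbance at 560 nm served as the viability read-out. Cells (HUVEC plus peripheral blood mononuclear cells) were TCA-fixed and stained 24 h post-dosing; activity fitted in both directions against DMSO controls.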

Experiment [5] concerns the target human CYP2A6, CYP2A6 (gene 1548) (UniProt P11509). Description: NVS_ADME_hCYP2A6: NovaScreen (NVS) CYP450-related Enzyme Activity (ADME) Assay for human CYP2A6 (AID 2283099; active means hit-call score of the fitted dose curve at least 0.9, where 1 is the maximum). The procedure, abridged: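 Loss of fluorescence signal relative to acetonitrile vehicle reported CYP2A6 inhibition in a cell-free system using insect-cell-derived enzyme. Readings were taken at 0.5 h; top concentration in follow-up dose series was 20 uM.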

The target of experiment [6] is human CYP2B6, CYP2B6 (gene 1555) (UniProt P20813). Description: NVS_ADME_hCYP2B6: NovaScreen (NVS) CYP450-related Enzyme Activity (ADME) Assay for human CYP2B6 (AID 2283101; active means hit-call score of the fitted dose curve at least 0.9, where 1 is the maximum). The method, then: NVS_ADME_hCYP2B6 is a biochemical, single-readout assay that uses extracted gene-proteins in a cell-free assay. Measurements were taken 1 hour after chemical dosing in a 96-well plate.NVS_ADME_hCYP2B6 is one of one assay component(s) measured or calculated from the NVS_ADME_hCYP2B6 assay. It is designed to make measurements of enzyme activity, a form of enzyme reporter, as detected with fluorescence intensity signals by Fluorescence technology.Data from the assay component NVS_ADME_hCYP2B6 was analyzed into 1 assay endpoint. This assay endpoint, NVS_ADME_hCYP2B6, was analyzed in the positive analysis fitting direction relative to Acetonitrile as the negative control and baseline of activity. Using a type of enzyme reporter, loss-of-signal activity can be used to understand changes in the enzymatic activity as they relate to the gene CYP2B6. Furthermore, this assay endpoint can be referred to as a primary readout, because this assay has produced multiple assay endpoints where this one serves a enzymatic activity function. To generalize the intended target to other relatable targets, this assay endpoint is annotated to the cyp intended target family, where the subfamily is xenobiotic metabolism.
Binding assays used specific radioligands (tritiated, iodinated) with non-radioactive competitive displacement ligands in agonist or antagonist protocols (as indicated) and various reference compounds and inhibitors to titrate specific binding to receptors and transporters. Most enzyme assays (CYPs, kinases, phosphatases, proteases, HDACs) used recombinant protein and specific substrates (fluorescence mostly, some colorimetric and radioactive) and inhibitors, followed by a biochemical separation of substrate and product. All assays for the biochemical HTS were initially run in duplicate at a single concentration (10 uM for CYP450 assays and 25 uM for all others). […] Each assay was run with positive and negative controls, and concurrent controls on every plate. The follow-up (secondary) screen tested active chemical-pairs in concentration series, as well as a few additional assays not tested in the primary screen, some selected negative inactives, and several cases re-run in the concentration series for confirmatory purposes.

Experiment [7] has as its target human CYP1A1, CYP1A1 (gene 1543) (UniProt P04798). The experiment can be described thus: NVS_ADME_hCYP1A1: NovaScreen (NVS) CYP450-related Enzyme Activity (ADME) Assay for human CYP1A1 (AID 2283100; active means hit-call score of the fitted dose curve at least 0.9, where 1 is the maximum). In outline: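 Inhibition of recombinant CYP1A1 turnover was assessed fluorometrically in a biochemical format 1 h after compound exposure. Testing began at 10 uM in duplicate and progressed to concentration series reaching 20 uM, with on-plate positive and negative controls.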

In experiment [8] the target is human CYP1A2, CYP1A2 (gene 1544) (UniProt P05177). The experiment can be described thus: NVS_ADME_hCYP1A2: NovaScreen (NVS) CYP450-related Enzyme Activity (ADME) Assay for human CYP1A2 (AID 2283102; active means hit-call score of the fitted dose curve at least 0.9, where 1 is the maximum;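 on AC50: fluorescence from turnover of a fluorogenic substrate by recombinant insect-cell CYP1A2; potency for inhibition since loss of fluorescence marks reduced CYP1A2 activity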). In outline: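 Inhibition scored as decrease in fluorescent product versus acetonitrile negative control. Enzyme: insect-cell recombinant human CYP1A2, substrate-specific, cell-free. Reading at 0.5 h; 10 uM duplicate initial screen with positive and negative controls on every plate.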
Sequence of human CYP1A2, CYP1A2 (gene 1544) (P05177 whole entry, looked up): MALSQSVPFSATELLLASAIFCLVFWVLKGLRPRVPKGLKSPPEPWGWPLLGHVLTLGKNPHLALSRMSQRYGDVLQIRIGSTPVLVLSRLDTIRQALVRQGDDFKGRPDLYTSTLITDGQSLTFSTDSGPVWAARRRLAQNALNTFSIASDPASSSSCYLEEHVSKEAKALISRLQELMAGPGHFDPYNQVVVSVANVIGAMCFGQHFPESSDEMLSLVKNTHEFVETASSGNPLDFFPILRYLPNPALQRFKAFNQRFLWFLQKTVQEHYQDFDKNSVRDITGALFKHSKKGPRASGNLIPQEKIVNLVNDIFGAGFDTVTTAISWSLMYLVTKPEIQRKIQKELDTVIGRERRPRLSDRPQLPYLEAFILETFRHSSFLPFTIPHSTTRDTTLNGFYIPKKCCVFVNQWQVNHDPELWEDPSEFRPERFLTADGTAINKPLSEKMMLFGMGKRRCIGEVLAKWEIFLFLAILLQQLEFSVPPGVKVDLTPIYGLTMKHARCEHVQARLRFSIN

Sequence of human CYP1A1, CYP1A1 (gene 1543) (P04798 whole entry, looked up): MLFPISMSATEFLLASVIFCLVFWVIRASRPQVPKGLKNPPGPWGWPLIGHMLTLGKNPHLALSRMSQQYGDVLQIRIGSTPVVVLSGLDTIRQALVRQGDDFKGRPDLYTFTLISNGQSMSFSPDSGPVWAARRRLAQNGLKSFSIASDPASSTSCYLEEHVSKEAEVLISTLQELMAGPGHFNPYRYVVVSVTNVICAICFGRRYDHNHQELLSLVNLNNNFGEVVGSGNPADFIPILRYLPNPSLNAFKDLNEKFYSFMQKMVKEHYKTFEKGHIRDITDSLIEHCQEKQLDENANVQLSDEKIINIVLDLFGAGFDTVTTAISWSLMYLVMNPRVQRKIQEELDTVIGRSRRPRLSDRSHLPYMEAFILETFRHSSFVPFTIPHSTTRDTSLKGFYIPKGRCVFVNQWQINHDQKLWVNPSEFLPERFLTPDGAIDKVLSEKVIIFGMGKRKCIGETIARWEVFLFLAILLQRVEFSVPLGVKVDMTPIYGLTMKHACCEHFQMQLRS
Sequence of human CYP2B6, CYP2B6 (gene 1555) (P20813 whole entry, looked up): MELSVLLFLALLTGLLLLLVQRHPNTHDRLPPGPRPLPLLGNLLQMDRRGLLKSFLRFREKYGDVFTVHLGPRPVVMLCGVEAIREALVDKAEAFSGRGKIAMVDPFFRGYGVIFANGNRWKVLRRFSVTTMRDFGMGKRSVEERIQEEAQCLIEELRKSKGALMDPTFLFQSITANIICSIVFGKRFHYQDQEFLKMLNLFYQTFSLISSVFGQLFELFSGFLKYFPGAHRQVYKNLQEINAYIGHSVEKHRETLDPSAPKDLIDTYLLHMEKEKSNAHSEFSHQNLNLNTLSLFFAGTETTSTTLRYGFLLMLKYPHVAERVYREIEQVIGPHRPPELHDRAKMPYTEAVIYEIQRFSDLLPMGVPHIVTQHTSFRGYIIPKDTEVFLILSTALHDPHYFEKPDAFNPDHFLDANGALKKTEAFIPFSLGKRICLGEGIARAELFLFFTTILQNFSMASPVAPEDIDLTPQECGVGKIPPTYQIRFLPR
Sequence of human CYP2A6, CYP2A6 (gene 1548) (P11509 whole entry, looked up): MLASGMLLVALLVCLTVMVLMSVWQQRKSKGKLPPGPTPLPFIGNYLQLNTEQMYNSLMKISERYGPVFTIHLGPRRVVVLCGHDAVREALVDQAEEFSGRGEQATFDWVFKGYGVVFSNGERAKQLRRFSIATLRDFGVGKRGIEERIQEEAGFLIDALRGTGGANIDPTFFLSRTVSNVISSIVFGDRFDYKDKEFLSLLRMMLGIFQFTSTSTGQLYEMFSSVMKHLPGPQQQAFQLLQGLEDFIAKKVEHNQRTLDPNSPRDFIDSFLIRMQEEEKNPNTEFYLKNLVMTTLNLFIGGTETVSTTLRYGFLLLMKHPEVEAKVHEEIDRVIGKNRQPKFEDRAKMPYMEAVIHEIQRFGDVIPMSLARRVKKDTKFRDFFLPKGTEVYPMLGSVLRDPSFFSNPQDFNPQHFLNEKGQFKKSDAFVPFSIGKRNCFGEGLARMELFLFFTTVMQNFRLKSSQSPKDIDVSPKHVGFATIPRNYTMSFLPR

Turning to `CC[C@H](C)[C@@H](C(=O)O)n1sc2ccccc2c1=O`, the result in experiment [1], in experiment [2], in experiment [3] and in experiment [4] was inactive.
For the compound `CCCCCCCC(=O)O`, the result in experiment [1], in experiment [2], in experiment [3] and in experiment [4] was inactive.
In the case of `O=c1c(-c2ccc(O)cc2)coc2cc(O)ccc12`, the result in experiment [1], in experiment [2] and in experiment [4] was inactive. Also, in experiment [3], the AC50 was 20 µM (active).
Turning to `COC(=O)CCCCC(=O)OC`, the result in experiment [1], in experiment [2], in experiment [3] and in experiment [4] was inactive.
As to `O=[N+]([O-])c1ccc(O)cc1`, the result in experiment [1], in experiment [2], in experiment [3], in experiment [4], in experiment [5] and in experiment [6] was inactive.
For the compound `CCCOc1sc(C(=O)N2CCC(c3cc(CN)ccc3F)CC2)c(C)c1Br`, the AC50 in experiment [1] was 6.22 µM (active); in experiment [2], 7.78 µM (active); in experiment [3], 5.11 µM (active); in experiment [4], 6.68 µM (active); in experiment [6], 8.64 µM (active); in experiment [8], 5.25 µM (active). Besides, in experiment [7], the compound was classed as inactive.
Take `CC1=C(/C=C/C(C)=C/C=C/C(C)=C/C(=O)O)C(C)(C)CCC1`: the outcome in experiment [1], in experiment [2], in experiment [4], in experiment [5], in experiment [6] and in experiment [8] was inactive. In addition, the AC50 in experiment [3] is 27.5 µM (active); in experiment [7], 1.43 µM (active).
As to `CC(O)CO` (configuration not stated), the result in experiment [1], in experiment [2], in experiment [3] and in experiment [4] was inactive.
In the case of `CCCCCCCCCCCCCC[N+](C)(C)C`, the AC50 in experiment [1] was 4.69 µM (active); in experiment [2], 3.2 µM (active); in experiment [3], 0.539 µM (active); in experiment [4], 3.15 µM (active).
With `NC(=O)N1C(=O)C(C(=O)c2cc(Cl)cs2)c2cc(F)c(Cl)cc21` (configuration not stated), the result in experiment [1] and in experiment [2] was inactive. Besides, the AC50 in experiment [3] was 12.4 µM (active); in experiment [4], 20 µM (active).
`O=C(OCCOCCOC(=O)c1ccccc1)c1ccccc1`: the result in experiment [1], in experiment [2], in experiment [3], in experiment [4] and in experiment [7] was inactive. In addition, in experiment [8], the AC50 was 1.71 µM (active).
Regarding `CCCCCCCCCCCCCCCS(=O)(=O)Oc1ccccc1`, the half-maximal activity concentration (AC50) in experiment [1] is 5.98 µM (active); in experiment [3] it was 6.39 µM (active). The result in experiment [2] and in experiment [4] was inactive.
Take `O=C(O)Cc1cc(I)c(Oc2cc(I)c(O)c(I)c2)c(I)c1`: the result in experiment [1] and in experiment [4] was inactive. Moreover, the AC50 is 13.4 µM (active) in experiment [2] and 19.6 µM (active) in experiment [3].
For the compound `Cc1oc(-c2ccccc2)nc1CCOc1ccc(C[C@H](Nc2ccccc2C(=O)c2ccccc2)C(=O)O)cc1`, the AC50 is 28.9 µM (active) in experiment [1], 15.8 µM (active) in experiment [2], 19.3 µM (active) in experiment [3] and 18.8 µM (active) in experiment [4].
As for `CN1CCC[C@H]1c1cccnc1`, the result in experiment [1], in experiment [2], in experiment [3] and in experiment [4] was inactive.
Take `FC(F)(I)C(F)(F)C(F)(F)C(F)(F)C(F)(F)C(F)(F)I`: the AC50 is 9.66 µM (active) and 45 µM (active) and 41.6 µM (active) in experiment [2]; 28.1 µM (active) [middle of 5 runs] in experiment [4]. Also, the result in experiment [2] was inactive.
For `OC1CCC(C2CCCCC2)CC1` (configuration not stated), the result in experiment [1], in experiment [2], in experiment [3] and in experiment [4] was inactive.
In the case of `c1ccc2c(c1)ccc1ccccc12`, the outcome in experiment [1], in experiment [2], in experiment [3] and in experiment [4] was inactive.

As a reminder, the AC50 is the concentration giving half of the maximal activity seen.
